Compound activity from PubChem.
A selection: hits, their analogues and other compounds. The true share with any hit is near 0.56%.
LDHA inh = blocks human lactate dehydrogenase A; P00338; purified LDHA, NADH/diaphorase-resazurin fluorescence; stronger effect = lower value; activity change, % (values are at about 110 or 230 µM); 480,000 compounds, 0.15% hits; AID 1347041; in the data active = activity change below about -30%; inconclusive = mostly about -25% to -30%
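Human LDH5 at 2 nM final in Tris HCl pH 7.4 with 0.06 mM NADH and 0.2 mM pyruvate, reacted 5 minutes at room temperature. Remaining NADH coupled via diaphorase/resazurin; resorufin fluorescence read at 0 and 20 minutes, normalized to enzyme-free and DMSO wells.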
EPAC1 agonist = EPAC1 (human) agonism. O95398. EPAC1 agonist qHTS, biochemical assay; response scale: 100% = response to 6.5 mM cAMP. Potency, µM (top dose mostly 154 µM), actives largely listed as activators. 360,000 compounds, 0.073% hits. AID 720707; also: nearly all actives have a fitted effect of over 60% in size
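Multi-concentration qHTS readout: loss of Rap1B-bound BODIPY-GDP fluorescence driven by 100 nM EPAC1 with excess GDP (50 uM), monitored kinetically at room temperature; agonist response expressed relative to 6.5 mM cAMP.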
EPAC2 ag = EPAC2 (human) agonism; Q8WZA2; EPAC2 activation, biochemical qHTS; response scale: 100% = 6.5 mM cAMP response; Potency, µM (highest dose often 154 µM), actives largely listed as activators; 360,000 compounds, 0.079% hits; AID 720711; also: nearly all actives have a fitted effect of over 50% in size
Target sequence (Q8WZA2 whole entry, looked up): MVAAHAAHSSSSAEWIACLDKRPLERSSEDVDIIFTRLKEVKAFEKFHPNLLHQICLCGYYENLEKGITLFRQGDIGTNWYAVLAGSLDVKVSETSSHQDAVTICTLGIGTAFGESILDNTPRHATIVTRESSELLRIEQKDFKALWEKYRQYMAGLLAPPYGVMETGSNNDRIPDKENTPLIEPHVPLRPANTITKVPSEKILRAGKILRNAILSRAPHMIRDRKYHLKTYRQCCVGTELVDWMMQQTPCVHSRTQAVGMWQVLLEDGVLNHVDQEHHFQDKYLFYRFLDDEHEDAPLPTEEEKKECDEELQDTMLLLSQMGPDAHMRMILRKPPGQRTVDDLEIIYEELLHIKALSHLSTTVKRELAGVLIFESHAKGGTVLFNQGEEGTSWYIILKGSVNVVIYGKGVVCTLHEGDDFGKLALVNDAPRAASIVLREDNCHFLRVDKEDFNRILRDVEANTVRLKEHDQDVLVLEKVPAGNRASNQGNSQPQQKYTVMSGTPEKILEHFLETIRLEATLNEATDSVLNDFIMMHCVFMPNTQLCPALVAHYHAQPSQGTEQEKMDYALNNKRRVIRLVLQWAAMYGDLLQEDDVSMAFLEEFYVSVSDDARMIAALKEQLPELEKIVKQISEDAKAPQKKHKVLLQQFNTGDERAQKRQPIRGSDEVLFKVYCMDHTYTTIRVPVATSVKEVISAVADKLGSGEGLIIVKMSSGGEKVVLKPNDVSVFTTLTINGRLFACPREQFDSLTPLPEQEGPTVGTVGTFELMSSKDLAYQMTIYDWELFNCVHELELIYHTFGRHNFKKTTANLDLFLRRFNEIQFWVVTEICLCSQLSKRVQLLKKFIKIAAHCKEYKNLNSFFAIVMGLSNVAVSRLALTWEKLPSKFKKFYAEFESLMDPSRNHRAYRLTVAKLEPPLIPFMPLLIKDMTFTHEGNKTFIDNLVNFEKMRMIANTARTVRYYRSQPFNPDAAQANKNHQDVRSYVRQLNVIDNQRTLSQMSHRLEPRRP
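Guanine nucleotide exchange by EPAC2 is measured as reduced fluorescence of BODIPY-GDP once it is released from 250 nM Rap1B. Plates are read kinetically for 30 min at room temperature; results are scaled to 6.5 mM cAMP.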
EPAC2 antagonist = blocks human EPAC2 exchange factor. Q8WZA2. EPAC2 GEF exchange of Rap1B-BODIPY-GDP, fluorescence. Potency, µM (highest dose often 114 µM), actives largely listed as inhibitors. 360,000 compounds, 0.18% hits; also: nearly all actives have a fitted effect of over 45% in size
USP1-UAF1 inh = inhibitors of human USP1/UAF1 deubiquitinase; O94782; 390,000 compounds, 0.23% hits; Potency, µM (top dose mostly 57.1 µM), hits mostly inhibitors; recombinant USP1/UAF1, Ub-Rhodamine cleavage fluorescence; also: nearly all actives have a fitted effect of over 60% in size
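High-throughput fluorogenic screen: 1nM USP1/UAF1 complex, Ub-Rho substrate 150nM final, 50mM HEPES pH 7.8 with 0.5mM EDTA, 0.1 mg/ml BSA, 1mM TCEP and 0.01% Tween-20.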
EPAC1 antagonist = EPAC1 (human) antagonism. O95398. EPAC1 GEF assay, Rap1b-BODIPY-GDP exchange fluorescence. Potency, µM (doses to about 115 µM), usual class: inhibitors. 360,000 compounds, 0.14% hits. AID 720709; also: nearly all actives have a fitted effect of over 50% in size
A number is an active result; n = inactive; u = inconclusive; x = no result shown. Unless noted, calls follow the shape of the dose curve; as a rule, active = well fitted curve in the direction sought with a large enough effect; inconclusive = small, poorly fitted or top-dose-only effect, or another doubt; inactive = no such curve, though single readings can be large; an effect the other way counts as inactive or inconclusive.

SMILES	LDHA inh	EPAC1 agonist	EPAC2 ag	EPAC2 antagonist	USP1-UAF1 inh	EPAC1 antagonist
COC(=O)c1ccc(-c2ccc(C(c3c(C)[nH][nH]c3=O)c3c(C)[nH][nH]c3=O)o2)cc1	n	n	n	n	28µM	n
CCCn1c(=N)c(C#N)cc2c(=O)n3ccccc3nc21	n	n	n	n	u	n
CCCN(CCC)C(=O)Cn1c(=O)c2ccccc2n2c(=S)sc(-c3ccccc3C)c12	n	n	n	n	n	n
COc1ccc(OC)c(C2SCCN2S(C)(=O)=O)c1 (stereo unspecified)	n	n	n	n	n	n
COc1ccccc1NC(=O)c1sc2nc(Cc3ccccc3)cc(C(F)(F)F)c2c1N	n	n	n	79.4µM	u	n
COc1cc(/C=C/[N+](=O)[O-])ccc1OCc1cccc(C(=O)O)c1	n	n	n	22µM	n	u
CCOc1ccc(-n2c(C)cc(C(=O)CCl)c2C)cc1	n	n	n	8.9µM	n	n
COc1cccc(C(=O)Nc2ccc3oc(-c4ccc(F)cc4)cc(=O)c3c2)c1	-35	x	x	x	x	x
O=[N+]([O-])c1cccc(CN2CCN(Cc3ccco3)CC2)c1	-43	n	n	n	n	n
O=C(Nc1oc2ccccc2c(=O)c1-c1ccc2c(c1)OCO2)c1ccc(F)cc1	n	x	x	x	x	x
CCOc1ccc(-c2nc3c(c(CC)nn3-c3ccccc3)c3cc(OC)c(OC)cc23)cc1	n	x	x	x	n	x
Cc1ccc(C(=O)N2CCC(N3CCC(C(=O)N4CCOCC4)CC3)CC2)cc1C	n	n	n	n	n	n
Cn1c(SCC(=O)Nc2cccc(C(=O)O)c2)nnc1-c1cc2cc(Br)ccc2o1	-34.2	63.1µM	n	n	n	35.5µM
COc1ccc(S(=O)(=O)N2CCN(CC(=O)Nc3c(C)n[nH]c3C)CC2)cc1OC	-35.6	n	n	n	n	n
CCCCCCCCN1C(=O)[C@H](CC(=O)NCc2ccc(OC)c(OC)c2)C[C@@]2(C(=O)OCC)CCC=C12	n	n	n	u	x	n
CCC(CO)Nc1nc(-c2ccco2)c2c(c1C#N)CCCC2 (stereo unspecified)	n	x	x	x	x	x
N#Cc1c(N2CCCC2)nc(N)c2c(N)nc(N3CCCC3)cc12	n	n	u	u	0.32µM	u
N#C/C(=C\c1coc2ccc(O)cc2c1=O)C(=O)Nc1nc2ccccc2s1	n	89µM	32µM	n	25µM	n
Cc1cc(C)c2c(N)c(C#N)sc2n1	n	x	x	x	x	x
Oc1ccc(/C(Cc2ccccn2)=N\Nc2ccccc2)c(O)c1	n	n	n	45µM	n	u
CC(C)CCNc1c(-c2cccs2)nc2ccccn12	n	n	n	45µM	n	n
O=C1C(=O)N(Cc2ccccc2)C(=O)N1CCN1C(=O)c2ccccc2C1=O	n	n	n	n	n	n
O=C(O)c1ccccc1CSc1nc2ccccc2n1Cc1ccccc1C(=O)O	-32	n	n	n	n	n
CC1=NN(c2ccccc2)C(=O)/C1=C/c1c(O)n(-c2ccc(F)c(Cl)c2)[nH]c1=O	n	n	n	89µM	n	50µM
Cn1nc(C(=O)Nc2ccnn2Cc2cccc(Cl)c2)c2ccccc2c1=O	n	x	x	x	x	x
SMILES	LDHA inh	EPAC1 agonist	EPAC2 ag	EPAC2 antagonist	USP1-UAF1 inh	EPAC1 antagonist
Nc1ccc(C(=O)Nc2ccc3cc(S(=O)(=O)O)ccc3c2)cc1	n	n	n	n	n	n
CCCn1nc(C(=O)Nc2nccs2)c2ccccc2c1=O	n	x	x	x	x	x
N#CC1=C2SCN(C3CCCCC3)CN2C(=O)CC1c1ccc(Cl)cc1 (stereo unspecified)	n	x	x	x	n	x
CCc1cccc(CC)c1NC(=O)c1c(C)oc2ccc(O)c(CN3CCN(C)CC3)c12	n	x	x	x	n	x
O=S(=O)(O)c1ccc(O)c2cc(Nc3ccccc3)ccc12	n	n	n	u	12.6µM	10µM
CCOc1nc2ccccc2nc1N1CCC(C(=O)Nc2ccc(Cl)cc2)CC1	n	x	x	x	x	x
COC1=CC(=O)c2ccccc2C1=O	n	n	n	n	13µM	n
CCOc1cc2c(C#N)c(N3CCCC3)nc(N)c2c(N)n1	n	n	n	n	n	n
O=C(O)CCn1c(SCc2cccc3ccccc23)nc2ccccc21	n	n	n	n	n	n
O=C(/C=C/c1ccco1)NCC1OCCc2ccccc21 (stereo unspecified)	n	n	n	n	n	56µM
CC(C)n1nc(C(=O)NCc2cccc(Cl)c2)c2ccccc2c1=O	n	x	x	x	x	x
Cc1ccc(-c2noc(-c3cccc(Br)c3)n2)cc1	n	x	x	x	x	x
COc1ccccc1Oc1ncnc2c1oc1ccccc12	n	n	n	79µM	n	n
O=C1/C(=C/c2cccc(F)c2)SC(=S)N1NS(=O)(=O)c1ccccc1	n	n	n	17.8µM	n	39.8µM
COc1cccc(C(=O)Nc2ccc3oc(-c4ccccc4C)cc(=O)c3c2)c1	n	x	x	x	x	x
COC(=O)c1cccc(C(=O)O)n1	n	x	x	x	x	x
O=C1NNC(c2ccccc2)=N/C1=C\c1ccccc1Cl	n	n	n	u	18µM	40µM
CC(C)NC(NC(=O)c1ccc(Br)cc1)C(Cl)(Cl)Cl (stereo unspecified)	n	x	x	x	x	x
N#Cc1c(-c2ccc(F)cc2)cc(-c2ccccc2)nc1SCC(=O)NCC(=O)O	-80	n	n	n	n	79µM
CCN(CC)c1ccc2cc(-c3nc(-c4ccccc4F)no3)c(=O)oc2c1	n	x	x	x	u	x
COc1ccccc1-c1nc2c(c(SCC(=O)Nc3ccc(C)c(C)c3)n1)Cc1c(CO)cnc(C)c1O2	n	x	x	x	n	x
N#CC1=C2SCN(Cc3ccco3)CN2C(=O)CC1c1c(F)cccc1Cl (stereo unspecified)	n	n	n	u	12.6µM	n
O=C(c1ccccc1)c1coc2ccc(O)c(Cl)c12	n	n	n	n	n	u
COc1ccc(S(=O)(=O)Nc2cc(SCC(=O)O)c(O)c3ccccc23)cc1	n	n	n	n	32µM	79µM
C[C@]1(C2CCCC2)Cc2cc(OCC(=O)O)c(Cl)c(Cl)c2C1=O	n	n	n	n	n	n
COc1cccc(CNC(=O)COCc2cc(-c3ccc4c(c3)OCO4)on2)c1	n	x	x	x	n	x
CS(=O)(=O)Cc1ccc(C(=O)Nc2cc(F)ccc2F)cc1	n	x	x	x	x	x
CCN1CCc2c(sc(NC(=O)c3ccc(S(=O)(=O)N(CC)c4ccccc4)cc3)c2C(N)=O)C1	n	n	n	n	28.2µM	u
Cc1c(C(=O)N2CCCC2)oc2c1-c1nn(CC(=O)NCc3cccc(Br)c3)cc1CC2	n	x	x	x	n	x
O=C(CN1C(=O)/C(=C2/SC(=S)N(CCS(=O)(=O)O)C2=O)c2ccccc21)Nc1cccc(C(F)(F)F)c1	n	n	n	56.2µM	n	39.8µM
